Screening results (PubChem)
Sampled rows, rich in hits. Any-hit rate of the full collection: about 2.1%.
Abeta rescue – compounds reversing amyloid beta toxicity in yeast; yeast expressing A-beta42, growth rescue, OD600, 48 h; response scale: 0% DMSO, 100% iron-clioquinol control; Potency, µM (series often up to 46.1 µM), hits mostly activators; 0.063% of 410,000 active; further: nearly all actives have a fitted effect of over 55% in size
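Growth rescue measured by 600 nm absorbance after 48 h yeast culture at 30 C with compound. Values normalized between DMSO and an equimolar ferric chloride plus clioquinol control.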
aSyn rescue – alpha-synuclein toxicity inhibition in yeast; Yeast expressing alpha-synuclein, growth rescue, BacTiter-Glo, 24 h; Potency, µM (top dose mostly 46.1 µM), inactives show at the top dose growth rescue (activation), actives largely listed as activators; 0.14% of 370,000 active; further: % of control where 0% means no effect; nearly all actives have a fitted effect of over 65% in size
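Screening used galactose-induced yeast with toxic alpha-synuclein levels, exposed to compound for 24 hr at 30 deg C. Cell growth, read with BacTiter-Glo luminescence, gave the measured signal.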
FUS suppressor – FUS proteinopathy suppression in yeast; S. cerevisiae FUS-expressing, growth rescue, OD600, 24 h; Potency, µM (doses to about 76.6 µM), actives largely listed as activators; 0.24% of 390,000 active;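 further: plate controls were DMSO vehicle for no effect and reference control for full effect; nearly all actives have a fitted effect of over 55% in size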
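FUS-expressing yeast, raffinose-pregrown, induced in 2% galactose minimal medium at OD 0.005; compounds in a dilution series, 24hr at 30C. Growth restoration read as absorbance at 600 nm. CP55940 positive control, DMSO negative.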
TDP-43 yeast inh – TDP-43 toxicity inhibition in yeast | TDP-43 expressing yeast growth rescue, BacTiter-Glo, 24 h | AID 652104 | 1.8% of 410,000 active | Potency, µM (top dose mostly 46.1 µM), inactives show at the highest dose growth rescue (activation), usual class: activators; further: % of control where 0% means no effect; nearly all actives have a fitted effect of over 50% in size
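Readout is BacTiter-Glo luminescence of cell growth, so inhibitors register as activators. TDP-43-expressing yeast at OD600=0.02 in galactose medium, after raffinose pregrowth to mid-log, were incubated with compound for 24 hr at 30 deg C.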
* hit, by the source's call; i = inactive; ? = inconclusive; nt = no result given; [ ] = remark or other dose. The call rests on the fitted dose curve; in most records, active means well fitted curve in the direction sought with a large enough effect; inconclusive means small, poorly fitted or top-dose-only effect, or another doubt; inactive means no such curve, though single readings can be large; an effect the other way counts as inactive or inconclusive. Potency means the concentration at half of the fitted maximal effect.

SMILES	Abeta rescue	aSyn rescue	FUS suppressor	TDP-43 yeast inh
COc1ccc(-c2csc(C(O)c3ccc(F)c(OC)c3)n2)cc1 (configuration not stated)	?	18µM*	?	22µM*
COc1cc(NC(=O)CSc2nc(C)cc(=O)[nH]2)cc(OC)c1	nt	nt	i	nt
Cc1ccc(OCCOc2ccc(Cl)cc2Cl)c(Br)n1	nt	nt	i	nt
CCCCC/C=C/C1=CC(=O)C[C@H](c2ccc(OC)c(OC)c2)C1	i	?	?	35µM*
O=C(NC(=S)Nc1ccccc1N1CCCC1)c1ccc(F)cc1	i	-13%	nt	25µM*
CCOC(=O)Nc1ccc2c(c1)C(=NNC(=S)NC)c1ccccc1-2	i	-12%	i	25µM*
O/N=C(/CI)c1ccc2ccccc2c1	nt	4%	nt	nt
O=C(COC(=O)C1CC1)Nc1ccc(Cl)cn1	i	-3%	i	21%
O=C1CCC(c2ccccc2)=NN1	i	0%	i	-4%[9.22 µM]
Cn1cnc([N+](=O)[O-])c1S(=O)(=O)Nc1ccccc1	i	-4%	?	-17%
CCc1ccc(NS(=O)(=O)c2c(-c3ccccc3)csc2C(=O)OC)cc1	i	nt	i	27%
C(=C1c2ccccc2Oc2ccccc21)c1ccccc1	nt	-7%	nt	nt
COc1ccc(S(=O)(=O)Nc2noc3ccccc23)cc1	i	-4%	i	11µM*
COc1ccc2c(c1)C(=O)CC(c1ccc3c(c1)OCCO3)O2 (configuration not stated)	i	-8%	i	11µM*
CC(=O)c1cccc(-c2ccnc3c2CC(C(=O)Nc2ccc(C(C)C)cc2)O3)c1 (configuration not stated)	?	11%	i	20µM*
COc1ccccc1NC(=O)CSc1nnc(COc2ccc(Cl)cc2)o1	i	26%	i	20%
CC(=O)c1cccc(NC(=O)C2C3C=CC(C4CC34)C2C(=O)O)c1 (configuration not stated)	?	1%	i	22µM*
CC(C)CC(NS(=O)(=O)OCC(Cl)(Cl)Cl)c1ccccc1 (configuration not stated)	i	-54%	i	-91%
COc1ccc(NC(=O)Nc2cccc3c2O[C@H](CN(C)C(=O)Nc2ccc(OC)cc2)[C@@H](C)CN([C@H](C)CO)C3=O)cc1	i	1%	32µM*	3%
Fc1ccc(NC2CCC23CCC(c2ccccc2)CC3)cc1C(F)(F)F (configuration not stated)	nt	nt	i	nt
Cc1cc(C)c(NC(=O)c2sc3nc(C)cc(C)c3c2NC(=O)c2ccccc2)c(C)c1	i	nt	i	-4%
Fc1ccc(-c2nc3ccc(Br)cn3c2Cc2ccccc2)cc1	i	17%	i	35µM*
O=C(/C=C/c1cccs1)Nc1cccc(NC(=O)/C=C/c2cccs2)n1	i	-8%	i	7.9µM*
O=C(Cc1ccc(Cl)c(Cl)c1)Nc1ccc(S(=O)(=O)Nc2ccon2)cc1	nt	nt	i	nt
COc1ccc(S(=O)(=O)N2CCN(C(=O)c3ccco3)CC2)c(C)c1C	i	1%	i	22µM*
SMILES	Abeta rescue	aSyn rescue	FUS suppressor	TDP-43 yeast inh
CC1Cc2ccccc2N1c1ncnc(N)c1[N+](=O)[O-] (configuration not stated)	i	15%	i	11µM*
Cc1ccc(CNC(=O)COC(=O)Cn2nc(C)c([N+](=O)[O-])c2C)cc1	i	4%	i	-3%[0.397 µM]
CC1CCC2(CC1)CCN(CCCOC(=O)Nc1cccc(C(F)(F)F)c1)C2=O (configuration not stated)	nt	nt	i	nt
CCN(CC)C(=O)C1CCCc2c1[nH]c1ccc(Cl)cc21 (configuration not stated)	i	-7%	i	14µM*
O=C(Nc1ccc2c(c1)OCO2)OC1CCC12CCCCC2 (configuration not stated)	nt	nt	i	nt
COc1ccc(CN(CCN2CCOCC2)C(=O)c2cc(F)ccc2C)cc1OC	nt	nt	i	nt
CCOC(=O)C1=C(SCC)c2cc3c(n2C1=O)CCCC3	i	-7%	i	-8%
Cc1[nH]n(-c2ccccc2)c(=O)c1C=Nc1cccc2cccnc12	i	-2%	nt	22µM*
CCn1c(=O)c2cc(C(=O)N3CCOCC3)sc2c2ccccc21	i	0%	i	23%
COc1ccccc1CNc1cc(-c2ccccc2)ccc1OC	i	-12%	nt	13µM*
O=S(=O)(/C=C/c1ccccc1)NCc1ccccc1Cl	i	12%	i	11µM*
COc1ccc(C(=O)n2nc(C)cc2Nc2ccccc2)cc1	i	-18%	i	35µM*
CCCCNS(=O)(=O)/C=C/c1ccccc1CNC(=O)OC(C)(C)C	nt	nt	i	nt
CCCCOc1ccc(C2OC34CCCCC3C(C#N)(C#N)C2(C#N)C(=N)O4)cc1 (configuration not stated)	i	1%	i	19%
O=C(c1ccc2ncsc2c1)N1CCN(c2ccccc2Cl)CC1	i	-1%	i	10µM*
COc1cccc(N2CCN(C(=O)CSc3nc4ncccc4[nH]3)CC2)c1	nt	nt	i	nt
c1ccc(CN=C2NN=C(c3ccccc3)CS2)cc1	i	5%	i	13µM*
S=c1[nH]c(-c2ccccc2)cn1-c1ccccc1	13µM*	0%	i	13µM*
Nc1cc(C(=O)c2ccccc2)ccc1[N+](=O)[O-]	i	0%	i	8.9µM*
Cc1cc(C)c(-c2csc(NC(=O)C3=COCCO3)n2)c(C)c1	i	-4%	i	?
CCCn1nc(NC(=O)C2CCCO2)c2cc3cc(C)ccc3nc21 (configuration not stated)	i	-2%	i	35µM*
O=C1c2sccc2-c2cccc3cccc1c23	i	?	i	-52%
C[C@@H]1CN([C@H](C)CO)C(=O)CCCn2nncc2CO[C@@H]1CN(C)S(=O)(=O)c1ccccc1F	i	-4%	i	16µM*
S=C(NCCc1ccc(Cl)cc1)NC1CCCCC1	?	-7%	i	0%
CCc1ccc(NC(=O)c2noc3c2CCCCC3)cc1	i	0%	i	-4%
SMILES	Abeta rescue	aSyn rescue	FUS suppressor	TDP-43 yeast inh
COc1ccc(OCc2ccc(C(=O)O)cc2)cc1	i	6%	i	14µM*
Nc1nc2c(s1)CCc1c-2cnn1-c1ccccc1	i	11µM*	i	0%
Cc1ccc(/C(N)=N/OC(=O)c2ccc3ccccc3c2)cc1	i	-44%	i	1.3µM*
N#CCCn1cc(CNCc2cccnc2)c(-c2ccccc2)n1	nt	-3%	nt	nt
COc1ccc(C(=O)c2ccc(Cl)cc2)cc1	i	-13%	i	-9%
O=C(COC(=O)Cc1ccc(Cl)cc1Cl)Nc1ccccc1OC(F)F	i	9%	i	20µM*
CCC[n+]1c(/C=C/c2c(OC)cc(OC)cc2OC)ccc2ccccc21	nt	-24%	nt	nt
Cc1ccc(-c2ccc(/C=N/O)o2)cc1[N+](=O)[O-]	i	-19%	i	13µM*
